Hits are enriched below; roughly 14% of the tested compounds scored in any of these assays.
USP17 inh – inhibitors of human USP17 deubiquitinase. AID 1645855, 2021. inhibition, % at 50 µM. purified USP17, Ub-rhodamine cleavage fluorescence, 3 h. Ubiquitin carboxyl-terminal hydrolase 17-like protein 5 (Homo sapiens), A8MUK1. 47,000 compounds, 6.5% hits
USP10 inh – inhibitors of human USP10 deubiquitinase; Ubiquitin carboxyl-terminal hydrolase 10 (Homo sapiens), Q14694; purified USP10, Ub-rhodamine fluorescence, 60 min; inhibition, % at 20 µM; 47,000 compounds, 1.1% hits; AID 1645856, 2021
USP30 inh – inhibitors of human USP30 deubiquitinase. inhibition, % at 25 µM. purified USP30, Ub-rhodamine cleavage fluorescence. 47,000 compounds, 5.3% hits. Ubiquitin carboxyl-terminal hydrolase 30 (Homo sapiens), Q70CQ3. AID 1645860, 2021
USP8 block – inhibitors of human USP8 deubiquitinase; AID 1645853, 2021; 47,000 compounds, 4.2% hits; inhibition, % at 20 µM; Ubiquitin carboxyl-terminal hydrolase 8 (Homo sapiens), P40818; purified USP8, Ub-rhodamine cleavage fluorescence, 30 min
Target sequence (P40818 whole entry, looked up): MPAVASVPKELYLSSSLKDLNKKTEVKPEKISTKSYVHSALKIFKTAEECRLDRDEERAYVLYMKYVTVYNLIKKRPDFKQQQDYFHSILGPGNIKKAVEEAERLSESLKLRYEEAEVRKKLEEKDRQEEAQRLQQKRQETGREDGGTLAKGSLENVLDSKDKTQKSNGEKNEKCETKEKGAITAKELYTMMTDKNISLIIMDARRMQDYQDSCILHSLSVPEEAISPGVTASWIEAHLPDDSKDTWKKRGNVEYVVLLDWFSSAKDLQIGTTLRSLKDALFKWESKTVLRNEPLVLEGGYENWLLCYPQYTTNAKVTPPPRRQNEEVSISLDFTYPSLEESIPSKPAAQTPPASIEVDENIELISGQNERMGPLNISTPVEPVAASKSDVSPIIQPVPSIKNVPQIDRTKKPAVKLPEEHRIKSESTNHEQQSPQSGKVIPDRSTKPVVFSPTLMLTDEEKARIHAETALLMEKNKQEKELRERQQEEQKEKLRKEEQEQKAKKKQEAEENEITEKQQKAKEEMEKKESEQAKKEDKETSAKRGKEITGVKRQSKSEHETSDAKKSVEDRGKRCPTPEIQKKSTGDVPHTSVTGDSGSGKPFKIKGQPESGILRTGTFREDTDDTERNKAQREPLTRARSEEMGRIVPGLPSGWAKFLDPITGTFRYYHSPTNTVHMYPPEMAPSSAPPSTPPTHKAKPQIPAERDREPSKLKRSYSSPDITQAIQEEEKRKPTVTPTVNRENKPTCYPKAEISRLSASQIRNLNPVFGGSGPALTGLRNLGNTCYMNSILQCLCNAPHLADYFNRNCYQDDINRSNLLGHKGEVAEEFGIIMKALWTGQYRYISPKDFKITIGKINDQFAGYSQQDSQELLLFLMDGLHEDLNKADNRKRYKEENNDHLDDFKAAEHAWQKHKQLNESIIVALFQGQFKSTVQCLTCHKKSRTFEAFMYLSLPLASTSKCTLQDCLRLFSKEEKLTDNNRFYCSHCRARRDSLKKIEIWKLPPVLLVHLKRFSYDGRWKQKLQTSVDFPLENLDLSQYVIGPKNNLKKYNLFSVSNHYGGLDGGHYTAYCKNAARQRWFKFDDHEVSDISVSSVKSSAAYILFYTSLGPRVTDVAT
USP28 block – inhibitors of human USP28 deubiquitinase | Ubiquitin carboxyl-terminal hydrolase 28 (Homo sapiens), Q96RU2 | purified USP28, Ub-rhodamine cleavage fluorescence, 30 min | inhibition, % at 25 µM | 47,000 compounds, 3% hits | AID 1645857, 2021
Active calls of the source: *; i = inactive. Cut-off read from the data, not from the text of the source: active = inhibition above about 30%; inactive = the rest.

SMILES	USP17 inh	USP10 inh	USP30 inh	USP8 block	USP28 block
O=C1CN(C(=O)c2ccc(N3CCC(Cc4ccccc4)CC3)nn2)CCN1	-27.4	-4.1	3.0	-1.2	12.8
Cc1cn(C)c(C2CCCN(C(=O)c3cc(C)nc4onc(C)c34)C2)n1 (configuration not stated)	4.6	2.9	14.7	15.8	9.7
COc1ccc(-c2nccn3cc(C(=O)N4CCN(C)CC4)nc23)cc1	0.0	-4.4	17.7	13.1	1.8
COc1ccc(-n2nnc(C(=O)NC3CC3)n2)cc1	-0.2	1.6	6.0	2.3	-2.0
Cc1ccc(C)c(NC(=O)c2nccnc2-c2nc3ccccc3s2)c1	-1.1	-3.3	-19.7	-17.7	-4.2
COc1ccc(-c2cncc(-c3cc(N(C)Cc4ccccc4)nc(-c4ccccc4)n3)c2)cc1	-20.3	5.1	-6.4	11.1	-1.4
CC1CCN(S(=O)(=O)c2cn(Cc3noc(-c4ccc5cc[nH]c5c4)n3)cn2)CC1	-10.2	-3.8	-60.9	20.4	-16.2
O=C(Nc1nc2c(s1)CN(C(=O)Nc1ccc(Cl)c(Cl)c1)CC2)c1cnccn1	-26.9	-1.9	-63.1	-232.2	-9.9
Cc1ccc(CC(=O)Nc2nnc(C3CC(=O)N(c4cc(C)cc(C)c4)C3)s2)cc1 (configuration not stated)	-4.5	4.2	-11.4	-4.3	-9.1
Cc1c(-c2noc(-c3ccco3)n2)nnn1Cc1cccc(F)c1	-2.5	1.5	-15.7	1.1	7.5
COc1ccc(NC(=O)C2[C@@H]3C(=O)N(c4ccc5c(c4)OCO5)C(=O)[C@@H]3[C@H]3c4ccccc4C=CN23)cc1 (some centres not stated)	4.7	-4.7	-179.4	55.4*	8.0
Cc1ccc(C)c(N(CC(=O)NCCN2CCOCC2)S(=O)(=O)c2ccccc2)c1	7.4	1.7	19.2	9.1	7.0
O=C(NCc1ccc(F)cc1)c1ccc2noc(-c3ccc(F)cc3)c2c1	-14.5	19.1	-28.4	-80.8	-4.4
CCOc1ccc(CCNC(=O)c2ccc3c(c2)N(CC)C(=O)c2ccccc2S3)cc1OCC	0.3	7.0	-1.5	9.2	60.2*
O=C(NCc1ccccc1)c1ccccc1OCc1ccc2c(c1)OCO2	31.0*	12.9	34.9*	16.8	2.6
O=C(NCCc1ccccn1)c1cc(-c2ccc(Br)cc2)n[nH]1	80.1*	6.5	33.8*	19.8	12.3
Cc1ccc2c(=O)c(C(=O)N3CCCC3)cn(CC(=O)Nc3ccc(F)c(F)c3)c2n1	-7.7	-2.1	-28.1	-11.8	-6.9
O=C(OCc1cnc(Cl)s1)c1ccc([N+](=O)[O-])cc1	-3.3	3.6	3.3	-132.4	40.5*
CCOc1cccc(C(=O)Nc2nc(-c3ccc(OCC)c(OC)c3)ns2)c1	17.7	-4.1	6.4	-7.5	4.3
CCN1CCC2(CC1)Cc1ccccc1CN(C(=O)c1ccccc1)C2	-122.7	-2.5	i	-65.3	-152.6
Cc1ccc(NC(=O)Nc2ccccc2OCc2cc(=O)n3cc(C)ccc3n2)cc1	3.6	16.8	-2.8	32.1*	17.7
CCOC(=O)Cc1ccc(NC(=O)Nc2ccc3snnc3c2)cc1	27.3	1.1	-21.2	-0.6	12.8
COc1ccc(Br)cc1CNC(=O)C1CCCN(c2nnc(N3CCCC3=O)s2)C1 (configuration not stated)	39.7*	-2.4	-29.1	-11.1	-5.5
COc1ccc(NC(=O)Cn2cc(C(=O)c3ccc(F)cc3)c(=O)c3cc(C)ccc32)cc1	75.5*	41.5*	31.7*	22.9	14.0
COc1cc(OC)c(NC(=O)CN2C(=O)CSc3ncccc32)cc1Cl	4.7	-4.4	-30.9	3.8	-0.2
SMILES	USP17 inh	USP10 inh	USP30 inh	USP8 block	USP28 block
Cc1cc(OCC(=O)Nc2ccccc2F)nc(N2CCCC(C)C2)n1 (configuration not stated)	18.3	5.9	46.8*	14.6	6.9
CN(C)S(=O)(=O)c1ccc(C(=O)Nc2sccc2C#N)cc1	-6.7	-8.2	-90.1	-12.3	-23.0
NC(=S)N=Nc1c(O)[nH]c2ccc(Br)cc12	21.8	0.0	33.8*	1.7	14.0
O=S1(=O)CCN(Cc2cccnc2)c2c(F)nc(N3CCOCC3)c(F)c21	54.0*	1.7	-5.5	91.4*	7.7
O=C(CSc1nc2ccccc2[nH]1)Nc1ccc2c(c1)OCCO2	0.1	23.7	-65.9	3.5	45.8*
CC[C@H](C)C[C@H]1CC[C@](O)([C@](C)(O)C(=O)N[C@@H]2C(=O)N3NCCC[C@@H]3C(=O)N(O)[C@@H](C)C(=O)NCC(=O)N3NCCC[C@H]3C(=O)N(O)[C@H](C)C(=O)O[C@H]2C(C)C)O[C@@H]1C	41.4*	-2.2	60.8*	-0.4	48.5*

From PubChem BioAssay
